Only some compounds are listed: those with a hit (about 7.9% of all), similar ones and a draw of the others.
Marburg entry inh: qHTS for inhibitors of binding or entry into cells for Marburg Virus | Marburg virus pseudotyped entry inhibition, cell reporter | Potency, µM (series often up to 37.8 µM), inactives show at the top dose activity change, negative = inhibition, usual class: inhibitors | 300,000 tested, 1.8% active; calls by dose curve; tested in HEK293 cells; note: potency is the fitted concentration of half-maximal effect
FMDV antiviral: High Throughput Screening for Foot and Mouth Disease Virus Antivirals | FMDV antiviral cell-based qHTS | Potency, µM (titrated, usually from 57.9 µM), inactives show at the top dose activity change, negative = inhibition, hits mostly inhibitors | 410,000 tested, 1.2% active; calls by dose curve; tested in HEK293T cells; note: read-out not given here; potency is the fitted concentration of half-maximal effect; nearly all actives have a fitted effect of over 45% in size
LASV entry inh: qHTS for Inhibitors of binding or entry into cells for Lassa Virus; Lassa virus pseudotype entry inhibition, cell reporter; Potency, µM (titrated, usually from 37.9 µM), without a hit: at the top dose activity change, negative = inhibition, most hits filed as inhibitors; 300,000 tested, 1.2% active; calls by dose curve; tested in HEK293 cells; note: potency is the fitted concentration of half-maximal effect; nearly all actives have a fitted effect of over 50% in size
HCV inh: qHTS Assay for Inhibitors of Hepatitis C Virus (HCV); Huh7.5.1 HCVcc-Cre infection, luciferase reporter, 44 h; Potency, µM (doses to about 41.8 µM), without a hit: at the highest dose activity change, negative = inhibition, usual class: inhibitors; 340,000 tested, 3.4% active; active = well fitted inhibition curve with a large enough effect; inconclusive = small, poorly fitted or top-dose-only effect, or another doubt; inactive = no such curve, though single readings can be large or run the other way; note: potency is the fitted concentration of half-maximal effect
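Antiviral activity was scored by luciferase reporter output from cells infected with HCVcc-Cre (~0.5 moi) in presence of compound, 44 h infection period, cells seeded 1,000/well 4 h prior.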
HCMV inh: qHTS Assay for inhibitors of the human cytomegalovirus (HCMV); activity change, negative = inhibition, % at 57.5 µM; 410,000 tested, 4.5% active; HFF cells, HCMV-luciferase reporter, 72 h; stronger effect = lower value; AID 1259415, 2018; in the data active = activity change below about -60%; inconclusive = no clear call, values can overlap the other calls; inactive = above about -39%
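Inhibition of viral replication was scored as loss of reporter luminescence in HFFs infected with HCMV-luciferase (MOI 1 PFU/cell) for 72 h; compounds tested at 2 doses, normalized to buffer and Salinomycin controls.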
An asterisk follows results filed as active; ? = inconclusive; . = no result given; + = active, no number; ! = not confirmed by another sample; [ ] = remark or other dose. % is set by controls: 0 for no effect and ±100 for the full control effect.

SMILES	Marburg entry inh	FMDV antiviral	LASV entry inh	HCV inh	HCMV inh
COc1cc2nc(C3CCC3)nc(N3CCN(c4ccccn4)CC3)c2cc1OC	?	18µM*	?	?	.
COCCCNc1nc2c(c(=O)n(Cc3ccccc3)c(=O)n2C)n1C	0%[46.1 µM]	-11%	11%[46.1 µM]	.	1
Cc1cccc(NC(=O)C(=O)NNC(=O)c2ccc(C(C)(C)C)cc2)c1	16%[46.1 µM]	3%	-14%[46.1 µM]	-10%	-18
CCn1c(CC(=O)Nc2ccccc2Cl)nnc1SCC(=O)NC1CCCC1	-7%[46.1 µM]	-9%	-15%[46.1 µM]	8%	16
CCOc1ccc(OCCCC(=O)Nc2cc(Cl)ccc2-n2cncn2)cc1	.	?	.	?	-72*
CCOc1cc(-c2nnc(SCC(=O)NCCCOC)nc2-c2ccc(OC)c(OCC)c2)ccc1OC	.	1%	-29%[46.1 µM]	.	12
COc1ccccc1CNc1nc(Nc2ccc(C)cc2C)c2sccc2n1	.	?	.	.	-76*
CCCCOc1ccc(C(=O)NNC(=O)C2C3CCC(C3)C2C(=O)O)cc1 (stereo not given)	?	7%	-14%[46.1 µM]	-3%	-4
Cc1cc(S(=O)(=O)NC(C)C)ccc1OCC(=O)N1CCOCC1	0%	16%	-2%	19%	28
Cc1ccc(C(=O)C[n+]2cc(-c3ccc(C)cc3)n3c2CCCCC3)cc1	?	10µM*	?	?	-102*
COc1ccc(NC(=O)COc2ccccc2C#N)c(S(=O)(=O)N2CCCCC2)c1	?	-22%	?	10µM*	-27
Cc1ccc(Cl)cc1N1CCN(C2(c3ccccc3)C(=O)c3ccccc3C2=O)CC1	-18%[46.1 µM]	-23%	-3%[46.1 µM]	.	-17
CCOc1ccccc1NC(=O)c1ccc2nc[nH]c2c1	-9%[46.1 µM]	1%	7%[46.1 µM]	?	-26
O=C(OCC(=O)N1CCN(Cc2ccccc2)CC1)c1cc(Cl)ccc1[N+](=O)[O-]	1%	0%	-13%	5%	3
CC1(Cc2ccccc2OC(F)(F)F)C(=O)Nc2ccc(OC(F)(F)F)cc21 (stereo not given)	.	?	.	.	-76*
CCC(=O)NC(c1ccc(OC)c(OC)c1)c1cc(Cl)c2cccnc2c1O (stereo not given)	?	-16%	?	?	-110*
O=C(NCc1nnc(SCc2ccc(F)cc2)n1-c1ccc(F)cc1)C12CC3CC(CC(C3)C1)C2	8.9µM*	-24%	?	?	17
O=C1OCc2cc(NS(=O)(=O)c3cccs3)ccc21	1%	.	28%	5%	-63*
O=C(Nc1ccc(Oc2ccccc2)cc1)c1csc([C@@H]2O[C@H](CO)[C@@H](O)[C@H]2O)n1	.	16µM*	.	.	-93*
CCC1CN(C(=O)NCc2ccc(C)cc2)c2cc(C)ccc2O1 (stereo not given)	.	-19%	?	-23%	-75*!
COc1ccc(O[C@H]2C=C[C@@H](c3ccccc3)O[C@H]2COC(=O)CC/C(C)=N\OC[C@@H](O)COCc2ccco2)cc1	10%[14.2 µM]	.	.	.	.
COCCCNC(=S)N1CCN(c2nc(-c3ccccc3)cs2)CC1	.	?	.	13µM*	-67*
Cc1cc(C(=O)COC(=O)CCc2nc3ccccc3c(=O)[nH]2)c(C)n1CC1CCCO1 (stereo not given)	5%[46.1 µM]	-1%	20%	3%	.
COc1ccc(NS(=O)(=O)c2cc(NC(=O)[C@H](C)NC(N)=O)ccc2N2CCCC2)cc1	4%	29%	-2%	?	-85*
N#Cc1cc(C(=O)c2cc(Br)ccc2O)cn(C2CCCCC2)c1=O	?	?	?	11µM*	-39
SMILES	Marburg entry inh	FMDV antiviral	LASV entry inh	HCV inh	HCMV inh
O=C(COC(=O)C1CC1)Nc1ccc2c(c1)OCO2	?	68%	18%	16%	-98*
CCN(CC)S(=O)(=O)c1ccc(Cl)c(NC(=O)COC(=O)c2cccn2C)c1	?	13µM*	-22%	5.6µM*	-38
COc1ccc(OC(C)C(=O)NCc2nc(-c3ccc(Cl)cc3)no2)cc1 (stereo not given)	-2%[46.1 µM]	?	?	.	-9
O=C(c1cccc(Cl)c1)N1CCCC(Cn2cc(C(=O)N3CCCC3)nn2)C1 (stereo not given)	.	14%	.	.	.
CCCc1c(-c2ccc(Cl)cc2)ncn1CCc1ccccc1OC	.	28µM*	.	.	-61*
CC(C)(C)c1cc(NCc2ccccn2)n2ncc(-c3ccc(Cl)cc3)c2n1	.	4%	.	?	-15
COc1ccc(C(=O)Nc2nnc(-c3cccs3)s2)cc1	3.2µM*	22%	?	?	20
COC(=O)[C@@H]1CC[C@H](C)[C@@H](c2ccc(C)cc2)N1C(=O)c1ccc(/C=N/OC[C@H]2O[C@H](c3ccccc3)C=C[C@@H]2Oc2ccc(OC)cc2)cc1	-7%[14.2 µM]	.	.	.	.
CCOc1ccc(-n2cc(-c3ccc(OC)c(OC)c3)[nH]c2=S)cc1	16%[46.1 µM]	-24%	-12%[46.1 µM]	-14%	-22
Cc1cc(Cl)c(S(=O)(=O)N2CCCC2)cc1OCC(=O)NC1CCCCC1	?	?	?	?	-96*
CC(=O)NC(CC(C)C)C(=O)NC(Cc1ccccc1)C(=O)CCl (stereo not given)	?	28µM*	-13%	?	-11
Cc1cc(-c2ccccc2)nc(N/N=C/c2ccccc2)n1	?	7%	?	?	4
CCOC(=O)c1c(C)oc2c1c(C=NCC1CCCO1)c(O)c1ccccc12 (stereo not given)	4%	-11%	4%	-8%	54
COc1ccc(CCNC(=O)c2ccc(-c3ccc([N+](=O)[O-])cc3Cl)o2)cc1OC	?	13µM*	?	7.1µM*	1
COC(=O)n1c(=O)oc2ccccc21	0%	-9%	7%	3%	73
Cc1nc2c(sc3nc4c(cc32)COC(C)(C)C4)c(=O)n1CC(=O)NCc1ccco1	?	47%	0%	-3%	17
NC(=S)n1[nH]c(-c2ccc([N+](=O)[O-])cc2)c(N=Nc2ccc(Cl)cc2)c1=O	?	?	?	6.3µM*	.
CN(Cc1cnc2ccccn12)C1CCN(c2cccc(NC(=O)c3cccnc3)c2)CC1	.	-25%	.	.	.
COc1cc(NC(=O)CCc2c(C)nc3nc(-c4cc(OC)cc(OC)c4)nn3c2C)cc(OC)c1	7%[46.1 µM]	-18%	4%[46.1 µM]	.	13
O=C1c2ccccc2NC(c2ccc3c(c2)OCCO3)N1c1ccc2c(c1)OCCO2 (stereo not given)	8.9µM*	-12%	?	-8%	-11
CC1=NN(c2nc(-c3ccc(C)cc3)cs2)C(=O)C1N=Nc1ccccc1O (stereo not given)	?	-21%	?	10µM*	-102*
O=C(Nc1cccc(Cl)c1)OCc1cn(-c2ccccc2)nn1	16%[46.1 µM]	2.5µM*	?	?	-15
COc1ccccc1C(=O)N(Cc1cc2cccc(C)c2nc1N1CCC(O)CC1)C1CC1	.	-7%	.	.	.
COC(=O)c1ccc(Nc2nc(-c3ccc(C)cc3)nc3ccccc23)cc1	12%[46.1 µM]	12%	24%[46.1 µM]	.	-21
CC12CCC(C(=O)Nc3ccc(Cl)cc3)([C@H](Br)C1=O)C2(C)C (stereo not given in full)	-12%[46.1 µM]	-27%	4%	5%	-61*
